Results filed as inconclusive are left out. Calls of active or inactive are those of the source. The call rests on the fitted dose curve; in most records, active means well fitted cell-killing curve with a large enough effect; inconclusive means small, poorly fitted or top-dose-only effect; inactive means no such curve, though single readings can be large or run the other way.
On the % scale 0 is the no-effect control and ±100 the full control effect; potency means the concentration at half of the fitted maximal effect.

This experiment in a line: qHTS of pediatric cancer cell lines to identify multiple opportunities for drug repurposing: Primary screen for MG 63 (6-TG R) cells (AID 1347105). Further: nearly all actives have a fitted effect of over 50% in size. The note with it: MG 63 (6-TG R) viability, CellTiter-Glo, 48 h; series mostly up to 46 µM; activity change, negative = cytotoxic: at the top concentration. The source says: Drug repurposing or repositioning has been offered as a strategy for drug development in oncology programs. This approach has special potential for childhood cancers and other rare or orphan diseases, where the expected return on new drug development has been a disincentive to pharmaceuticals. […] In this project we exploit the poly-pharmacology of drugs to discover new indications via phenotypic screening of a panel of 19 well-characterized cell lines derived from solid tumors seen in children and adolescents. The goal is to identify approved drugs with previously unrecognized anticancer properties that has the potential to reveal new mechanisms and biological processes involved in carcinogenesis or drug resistance. We employed a titration-based paradigm (quantitative high-throughput screening or qHTS), where all compounds were tested at multiple concentrations for their effect on cell viability. Concentration-response curves (CRCs) were derived directly from the primary screen, and both potency and efficacy values were used to identify compounds with robust bioactivity profiles. We screened the NIH Chemical Genomics Center (NCGC) Pharmaceutical Collection (NPC) and Mechanism Interrogation Plate (MIPE) small molecule collections of approved and investigational compounds against these cell lines; and measured metabolically active cells after 48 hours of compound treatment as a proxy for cell viability. […] Assay Submitter: Nathalia J. Martinez, National Center for Advancing Translational Sciences, National Institutes of Health, Rockville, MD, USA; email: natalia.martinez@nih.gov Shen, M et al. Quantitative high-throughput phenotypic screening of pediatric cancer cell lines identifies multiple opportunities for drug repurposing. Oncotarget 2017 Dec 19;9(4):4758-4772. PMID 29435139.
The cells were obtained from University of North Carolina (UNC), Pediatric Preclinical Testing Program (PPT), and Coriell Institute (CI). qHTS cell viability assay: Cells were assayed in growth media at a density of 500-1,000 cells/well. Five microliters of cells were dispensed into 1,536-well, white, solid-bottom, TC-treated plates (Greiner Bio One) using a multidrop dispenser and incubated at 37 degrees C, 5% CO2, under a humidified atmosphere for 5 hours. Twenty-three nanoliters of compounds and controls (neutral control DMSO or positive control bortezomib at final concentration of 2.3 µM) were subsequently transferred by Kalypsys pintool. For primary screens, the MIPE collection was tested at 11-point dilutions (final concentrations range from 0.78 nM to 46 µM) and the NPC collection at 8-point dilutions (final concentrations range from 0.59 nM to 46 µM). Compounds tested in follow-up screens were assayed at 11-point dilutions. Cells were incubated for 48 hours, followed by addition of 3 µL of CellTiter-Glo (Promega). After a 15 min incubation at room temperature, samples were analyzed for luminescence intensity using a ViewLux High-throughput CCD imager equipped with clear filters.
Background: qHTS replaces the single test concentration by a dilution series.
With `CCN(CC)CCOC(=O)C(c1ccccc1)C1CCCCC1` (stereo not given), the “activity change, negative = cytotoxic” value was 2.24% (inactive).

Turning to `COc1cccc2c1C(=O)c1c(O)c3c(c(O)c1C2=O)C[C@@](O)(C(=O)CO)C[C@@H]3O[C@H]1C[C@H](N)[C@H](O)[C@H](C)O1`, the Potency was 5.31 µM (active).

In the case of `O=C(COc1ccc(Cl)cc1)N1CCN(Cc2ccc3c(c2)OCO3)CC1`, the “activity change, negative = cytotoxic” value is -11.1% (inactive).

For `CC(O)C(=O)O` (stereo not given), the “activity change, negative = cytotoxic” value was 3.86% (inactive).

Regarding `COc1cccc(OC)c1C(=O)N[C@@H]1C(=O)N2[C@@H]1SC(C)(C)[C@@H]2C(=O)O`, the “activity change, negative = cytotoxic” value is 6.32% (inactive).

Consider `CCN(CC)CCNC(=O)COc1ccc(Cl)cc1`, for which the “activity change, negative = cytotoxic” value was -6.79% (inactive).

Regarding `NC[C@H]1O[C@H](O[C@H]2[C@H](O[C@@H]3O[C@H](CO)[C@@H](O)[C@H]3O)C(O)[C@H](N)C[C@@H]2N)[C@H](N)[C@@H](O)[C@@H]1O` (stereo not given in full), the activity change, negative = cytotoxic was -2.08% [at 9.22 µM] (inactive).

As for `CCCCOc1ccc(OCCCN2CCOCC2)cc1`, the “activity change, negative = cytotoxic” value was -6.19% (inactive).

Turning to `C[C@@H]1CN(CCCn2c3ccccc3c3ccccc32)C[C@H](C)N1`, the “activity change, negative = cytotoxic” value was -53.6% (inactive).

For the compound `CCOc1ccc2nc3cc(N)ccc3c(N)c2c1`, the “activity change, negative = cytotoxic” value was -20% (inactive).

Take `c1ccc(OCc2ccc(CCCN3CCOCC3)cc2)cc1`: the “activity change, negative = cytotoxic” value was -19.2% (inactive).

As for `COc1cc(N)c(Cl)cc1C(=O)NC1CCN(CCCOc2ccc(F)cc2)CC1OC` (stereo not given), the “activity change, negative = cytotoxic” value is -14.4% (inactive).

In the case of `CCCCC1=NC2(CCCC2)C(=O)N1Cc1ccc(-c2ccccc2-c2nn[nH]n2)cc1`, the “activity change, negative = cytotoxic” value is -9.4% (inactive).

With `OC[C@@H](O)[C@@H](O[C@@H]1O[C@H](CO)[C@H](O)[C@H](O)[C@H]1O)[C@H](O)[C@@H](O)CO`, the “activity change, negative = cytotoxic” value was -13.9% (inactive).

For `Cc1c(C(C)C)c(=O)n(-c2ccccc2)n1C`, the “activity change, negative = cytotoxic” value was -2.88% (inactive).

Take `C=C1C[C@H]2[C@@H]3C=C(C)C4=CC(=O)CC[C@]4(C)[C@H]3CC[C@]2(C)[C@@]1(OC(C)=O)C(C)=O`: the “activity change, negative = cytotoxic” value is -11.6% (inactive).

For the compound `CC(=O)OCC(=O)[C@@]1(OC(C)=O)[C@@H](C)C[C@H]2[C@@H]3C[C@H](F)C4=CC(=O)C=C[C@]4(C)[C@@]3(F)[C@@H](O)C[C@@]21C`, the “activity change, negative = cytotoxic” value was -13% (inactive).

For the compound `Cc1cccn2c(=O)c(-c3nnn[nH]3)cnc12`, the “activity change, negative = cytotoxic” value was -1.44% [at 16.1 µM] (inactive).

Take `O=C1c2ccccc2C(=O)C1c1ccccc1`: the “activity change, negative = cytotoxic” value was 7.8% (inactive).

As for `CCN1CCC[C@H]1CNC(=O)c1c(OC)ccc(Br)c1OC`, the “activity change, negative = cytotoxic” value was -8.11% (inactive).

In the case of `CC(=O)CC(c1ccc([N+](=O)[O-])cc1)c1c(O)c2ccccc2oc1=O` (stereo not given), the “activity change, negative = cytotoxic” value is -17.2% (inactive).

With `NC(=O)CC[C@@H]1NC(=O)[C@H](Cc2ccccc2)NC(=O)[C@H](Cc2ccc(O)cc2)NC(=O)CCSSC[C@@H](C(=O)N2CCC[C@H]2C(=O)N[C@@H](CCCN=C(N)N)C(=O)NCC(N)=O)NC(=O)[C@H](CC(N)=O)NC1=O`, the “activity change, negative = cytotoxic” value was -2.36% (inactive).

`CCN1CCN(c2cc3c(cc2F)c(=O)c(C(=O)O)cn3C2CC2)CC1`: the “activity change, negative = cytotoxic” value is 54.7% (inactive).

As for `CO/N=C1\CN(c2nc3c(cc2F)c(=O)c(C(=O)O)cn3C2CC2)CC1CN` (stereo not given), the “activity change, negative = cytotoxic” value is 48.5% (inactive).

Turning to `CCCC(=O)Nc1ccc(OCC(O)CNC(C)C)c(C(C)=O)c1` (stereo not given), the “activity change, negative = cytotoxic” value was -15.6% (inactive).

In the case of `Cc1ccnc(NS(=O)(=O)c2ccc(N)cc2)n1`, the “activity change, negative = cytotoxic” value was -2.28% (inactive).

On to `O=C(N/N=C/c1ccccc1O)c1ccncc1`, for which the Potency was 6.68 µM (active).

For the compound `O=C(Nc1ccc(Cl)c(Cl)c1)C1CC1`, the “activity change, negative = cytotoxic” value is -4.67% (inactive).

In the case of `CN(C)CC/C=C1/c2ccccc2COc2ccc(CC(=O)O)cc21`, the “activity change, negative = cytotoxic” value was -6.26% (inactive).

As to `CC(=O)OCC(=O)[C@@]12N=C(C)O[C@@H]1C[C@H]1[C@@H]3CCC4=CC(=O)C=C[C@]4(C)[C@H]3[C@@H](O)C[C@@]12C`, the “activity change, negative = cytotoxic” value was -8.8% (inactive).

Consider `O=C(O)CNC(=O)c1ccccc1`, for which the “activity change, negative = cytotoxic” value is -6.71% (inactive).

Take `CCCC(=O)O[C@]1(C(=O)CO)CC[C@H]2[C@@H]3CCC4=CC(=O)CC[C@]4(C)[C@H]3[C@@H](O)C[C@@]21C`: the “activity change, negative = cytotoxic” value was -26.7% (inactive).

As to `CCCCOc1cc(C(=O)NCCN(CC)CC)c2ccccc2n1`, the “activity change, negative = cytotoxic” value was -18.1% (inactive).

Consider `C[C@]12C=CC(=O)C=C1CC[C@@H]1[C@@H]2[C@@H](O)C[C@@]2(C)[C@H]1CC[C@]2(O)C(=O)CO`, for which the “activity change, negative = cytotoxic” value is -7.39% (inactive).

Regarding `CC(C)(CO)[C@@H](O)C(=O)NCCCO`, the “activity change, negative = cytotoxic” value is -10.3% (inactive).

With `COc1ccc(C2C(=O)c3ccccc3C2=O)cc1`, the “activity change, negative = cytotoxic” value is -9.43% (inactive).

As to `CCCCCCCCCCCCCCNCCO`, the “activity change, negative = cytotoxic” value is 1.53% (inactive).

Take `CCn1cc(C(=O)O)c(=O)c2cnc(N3CCCC3)nc21`: the activity change, negative = cytotoxic is -14.9% [at 9.22 µM] (inactive).

As to `Cc1c(F)c(N2CCNC(C)C2)cc2c1c(=O)c(C(=O)O)cn2C1CC1` (stereo not given), the “activity change, negative = cytotoxic” value was 41.7% (inactive).

As to `CCN(CCCc1ccccc1)CCCc1ccccc1`, the “activity change, negative = cytotoxic” value was 10.6% (inactive).

Source of the values: PubChem BioAssay (NCATS).
